What all share (experiment): DAPPL (digital affinity profiling via proximity ligation, sequencing); 10 mM Tris-HCl pH 7.5, 50 mM NaCl, 1 mM DTT, 4% glycerol, room temperature, 30 min; GST-TFs on glutathione beads, 16-mer random dsDNA library, 0.1% formaldehyde crosslink after washing; high values mean tight binding
One assay concerns the target T1, FEV (Homo sapiens, UniProt Q99581 1-238).
T1 sequence: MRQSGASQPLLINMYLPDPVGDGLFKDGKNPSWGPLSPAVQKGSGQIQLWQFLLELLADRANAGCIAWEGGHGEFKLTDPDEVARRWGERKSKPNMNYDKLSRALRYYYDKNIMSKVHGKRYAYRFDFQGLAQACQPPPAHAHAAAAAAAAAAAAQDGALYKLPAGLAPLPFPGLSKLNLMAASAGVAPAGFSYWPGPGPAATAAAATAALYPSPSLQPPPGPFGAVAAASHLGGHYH
The settings on record: protein: recombinant; tags: N-terminal GST; dsDNA, one strand shown. The gist of the method: (§1)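 Each value of binding signal is a hexamer's read frequency for a factor divided by the same hexamer's frequency in the tag-only sample. Barcoded, bead-captured GST fusions of human transcription factors made in yeast were pooled with that sample and incubated with 200 nmole of a random double-stranded 16-mer DNA library in Tris/NaCl/DTT/glycerol buffer at room temperature for 30 min. Washing, 0.1% formaldehyde crosslinking, proximity ligation, PCR and Illumina NextSeq500 sequencing followed.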

For a further assay, the target named is ETV5 (Homo sapiens, UniProt P41161 1-510). The following applies: protein: recombinant; tags: N-terminal GST; dsDNA, one strand shown. The gist of the method:
as §1

In another assay the target is HSF1 (Homo sapiens, UniProt Q00613 1-529). The following applies: protein: recombinant; tags: N-terminal GST; chain copies: 3; dsDNA, one strand shown. An outline of the steps: as §1
Sequence of HSF1 (Q00613 whole entry): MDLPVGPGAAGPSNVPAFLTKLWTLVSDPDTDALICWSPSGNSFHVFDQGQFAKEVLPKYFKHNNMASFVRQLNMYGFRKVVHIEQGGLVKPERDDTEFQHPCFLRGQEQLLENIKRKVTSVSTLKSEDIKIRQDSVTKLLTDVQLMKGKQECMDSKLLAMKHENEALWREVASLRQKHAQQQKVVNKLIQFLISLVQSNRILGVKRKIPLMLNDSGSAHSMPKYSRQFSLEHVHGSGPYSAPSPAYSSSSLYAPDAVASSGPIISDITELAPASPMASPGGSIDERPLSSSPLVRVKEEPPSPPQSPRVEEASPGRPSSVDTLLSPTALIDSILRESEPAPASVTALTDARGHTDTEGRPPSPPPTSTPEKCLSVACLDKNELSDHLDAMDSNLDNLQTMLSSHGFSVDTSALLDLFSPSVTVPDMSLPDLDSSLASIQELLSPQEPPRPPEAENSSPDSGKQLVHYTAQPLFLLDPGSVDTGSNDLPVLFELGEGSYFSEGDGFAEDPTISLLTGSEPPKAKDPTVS
Another assay deals with T2, SPIC (Homo sapiens, UniProt Q8N5J4 1-248).
T2 sequence: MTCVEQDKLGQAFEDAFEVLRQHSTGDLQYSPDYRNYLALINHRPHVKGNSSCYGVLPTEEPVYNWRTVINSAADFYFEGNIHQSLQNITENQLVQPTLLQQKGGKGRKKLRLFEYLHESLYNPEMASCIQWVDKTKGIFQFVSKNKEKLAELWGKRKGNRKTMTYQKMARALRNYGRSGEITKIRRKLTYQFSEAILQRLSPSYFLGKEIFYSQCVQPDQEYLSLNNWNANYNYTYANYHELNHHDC
The following applies: protein: recombinant; tags: N-terminal GST; dsDNA, one strand shown. An outline of the steps:
as §1

A further assay concerns the target ELF4 (Homo sapiens, UniProt Q99607 1-663). The following applies: protein: recombinant; tags: N-terminal GST; dsDNA, one strand shown. An outline of the steps:
as §1

For another assay, the target named is T3, ELK4 (Homo sapiens, UniProt P28324-2 1-405).
T3 sequence: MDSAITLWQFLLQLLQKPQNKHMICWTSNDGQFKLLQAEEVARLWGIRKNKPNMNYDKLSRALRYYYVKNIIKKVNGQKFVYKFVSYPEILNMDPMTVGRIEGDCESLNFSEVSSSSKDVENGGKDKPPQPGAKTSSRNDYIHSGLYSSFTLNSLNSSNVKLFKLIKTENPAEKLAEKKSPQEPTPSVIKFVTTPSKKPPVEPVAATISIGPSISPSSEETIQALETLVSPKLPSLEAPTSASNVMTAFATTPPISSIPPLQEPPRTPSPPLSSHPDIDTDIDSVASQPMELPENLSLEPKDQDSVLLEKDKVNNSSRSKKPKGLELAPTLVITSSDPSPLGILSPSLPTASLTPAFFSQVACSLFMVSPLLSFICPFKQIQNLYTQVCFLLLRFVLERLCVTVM
The following applies: protein: recombinant; tags: N-terminal GST; dsDNA, one strand shown. An outline of the steps: as §1

The target of another assay is T4, ETV2 (Homo sapiens, UniProt O00321 1-342).
T4 sequence: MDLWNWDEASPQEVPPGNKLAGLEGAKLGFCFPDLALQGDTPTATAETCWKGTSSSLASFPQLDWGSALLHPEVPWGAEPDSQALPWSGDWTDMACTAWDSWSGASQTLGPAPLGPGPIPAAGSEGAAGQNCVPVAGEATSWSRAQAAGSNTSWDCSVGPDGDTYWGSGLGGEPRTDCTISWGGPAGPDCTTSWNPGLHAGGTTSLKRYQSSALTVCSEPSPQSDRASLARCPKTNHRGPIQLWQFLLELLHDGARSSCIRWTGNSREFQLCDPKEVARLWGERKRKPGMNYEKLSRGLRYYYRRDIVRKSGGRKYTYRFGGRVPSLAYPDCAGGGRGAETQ
The following applies: protein: recombinant; tags: N-terminal GST; dsDNA, one strand shown. An outline of the steps: as §1

A further assay deals with T5, ELF3 (Homo sapiens, UniProt P78545 1-371).
T5 sequence: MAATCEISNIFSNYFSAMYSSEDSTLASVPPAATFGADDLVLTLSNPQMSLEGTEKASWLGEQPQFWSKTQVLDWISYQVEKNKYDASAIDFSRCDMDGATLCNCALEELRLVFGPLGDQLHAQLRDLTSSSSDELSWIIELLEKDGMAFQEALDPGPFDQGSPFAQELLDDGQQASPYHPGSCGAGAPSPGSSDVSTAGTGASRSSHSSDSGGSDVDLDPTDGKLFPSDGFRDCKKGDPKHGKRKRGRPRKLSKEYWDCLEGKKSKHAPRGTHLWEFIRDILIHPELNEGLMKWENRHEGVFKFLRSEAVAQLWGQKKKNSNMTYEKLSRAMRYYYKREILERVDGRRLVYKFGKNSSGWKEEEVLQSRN
The following applies: protein: recombinant; tags: N-terminal GST; dsDNA, one strand shown. An outline of the steps: as §1

Another assay has as its target CRX (Homo sapiens, UniProt O43186 1-299). The following applies: protein: recombinant; tags: N-terminal GST; dsDNA, one strand shown. The gist of the method:
as §1

Another assay concerns the target ETV1 (Homo sapiens, UniProt P50549 1-477). The settings on record: protein: recombinant; tags: N-terminal GST; dsDNA, one strand shown. An outline of the steps:
as §1

Another assay concerns the target T6, ERF (Homo sapiens, UniProt P50548 1-548).
T6 sequence: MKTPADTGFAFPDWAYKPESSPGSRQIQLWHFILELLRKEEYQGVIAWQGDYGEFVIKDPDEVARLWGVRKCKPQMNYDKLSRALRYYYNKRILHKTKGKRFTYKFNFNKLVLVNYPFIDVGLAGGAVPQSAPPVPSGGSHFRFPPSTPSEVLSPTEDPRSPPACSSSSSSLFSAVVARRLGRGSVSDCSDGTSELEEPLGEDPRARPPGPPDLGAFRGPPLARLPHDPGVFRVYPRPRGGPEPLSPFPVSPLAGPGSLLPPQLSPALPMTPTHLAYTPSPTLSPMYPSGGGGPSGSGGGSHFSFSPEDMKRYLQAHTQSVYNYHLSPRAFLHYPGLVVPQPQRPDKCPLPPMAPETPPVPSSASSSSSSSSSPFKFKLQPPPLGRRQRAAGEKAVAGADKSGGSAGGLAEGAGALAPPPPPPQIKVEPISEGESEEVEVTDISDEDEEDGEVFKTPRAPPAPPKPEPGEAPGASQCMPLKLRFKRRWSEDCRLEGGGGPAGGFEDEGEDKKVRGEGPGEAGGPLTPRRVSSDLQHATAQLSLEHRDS
The settings on record: protein: recombinant; tags: N-terminal GST; dsDNA, one strand shown. An outline of the steps:
as §1

The target of the next assay is T7, ETV3L (Homo sapiens, UniProt Q6ZN32 1-361).
T7 sequence: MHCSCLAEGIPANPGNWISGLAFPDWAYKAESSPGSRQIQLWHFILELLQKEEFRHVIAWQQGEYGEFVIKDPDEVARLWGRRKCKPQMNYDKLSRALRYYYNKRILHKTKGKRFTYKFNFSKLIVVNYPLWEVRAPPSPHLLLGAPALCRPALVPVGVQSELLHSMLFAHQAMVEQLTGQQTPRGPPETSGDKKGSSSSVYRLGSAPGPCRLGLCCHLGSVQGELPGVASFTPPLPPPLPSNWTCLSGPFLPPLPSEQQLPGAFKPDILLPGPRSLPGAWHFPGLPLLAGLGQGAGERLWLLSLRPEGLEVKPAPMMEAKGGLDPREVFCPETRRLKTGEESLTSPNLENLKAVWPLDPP
The following applies: protein: recombinant; tags: N-terminal GST; dsDNA, one strand shown. The gist of the method: as §1

In another assay the target is T8, ETS2 (Homo sapiens, UniProt P15036 1-469).
T8 sequence: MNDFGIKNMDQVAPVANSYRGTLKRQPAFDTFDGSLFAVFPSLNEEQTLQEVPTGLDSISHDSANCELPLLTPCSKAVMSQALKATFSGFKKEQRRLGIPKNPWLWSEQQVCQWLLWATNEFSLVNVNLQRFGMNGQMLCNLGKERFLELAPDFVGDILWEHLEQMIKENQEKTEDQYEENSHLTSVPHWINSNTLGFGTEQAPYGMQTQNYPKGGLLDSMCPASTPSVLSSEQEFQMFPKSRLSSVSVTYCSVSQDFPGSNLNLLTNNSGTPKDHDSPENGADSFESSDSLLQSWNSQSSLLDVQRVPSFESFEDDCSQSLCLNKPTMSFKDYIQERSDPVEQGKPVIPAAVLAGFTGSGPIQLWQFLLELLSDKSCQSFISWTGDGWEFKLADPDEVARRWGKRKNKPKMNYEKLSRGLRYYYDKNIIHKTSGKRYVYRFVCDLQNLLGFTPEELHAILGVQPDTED
The following applies: protein: recombinant; tags: N-terminal GST; dsDNA, one strand shown. The gist of the method: as §1

The target in another assay is T9, SPDEF (Homo sapiens, UniProt O95238 1-335).
T9 sequence: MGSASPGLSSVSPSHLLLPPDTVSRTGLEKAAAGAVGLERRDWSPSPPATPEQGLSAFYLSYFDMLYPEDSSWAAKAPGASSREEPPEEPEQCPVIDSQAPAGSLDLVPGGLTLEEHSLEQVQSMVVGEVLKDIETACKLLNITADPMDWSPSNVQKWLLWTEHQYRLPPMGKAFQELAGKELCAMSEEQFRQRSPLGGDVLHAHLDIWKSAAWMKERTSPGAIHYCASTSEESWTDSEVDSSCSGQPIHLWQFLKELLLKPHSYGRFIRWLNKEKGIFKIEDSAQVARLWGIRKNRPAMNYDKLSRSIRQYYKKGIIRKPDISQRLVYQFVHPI
The following applies: protein: recombinant; tags: N-terminal GST; dsDNA, one strand shown. The gist of the method: as §1

The target in the next assay is T10, ETV7 (Homo sapiens, UniProt Q9Y603 1-341).
T10 sequence: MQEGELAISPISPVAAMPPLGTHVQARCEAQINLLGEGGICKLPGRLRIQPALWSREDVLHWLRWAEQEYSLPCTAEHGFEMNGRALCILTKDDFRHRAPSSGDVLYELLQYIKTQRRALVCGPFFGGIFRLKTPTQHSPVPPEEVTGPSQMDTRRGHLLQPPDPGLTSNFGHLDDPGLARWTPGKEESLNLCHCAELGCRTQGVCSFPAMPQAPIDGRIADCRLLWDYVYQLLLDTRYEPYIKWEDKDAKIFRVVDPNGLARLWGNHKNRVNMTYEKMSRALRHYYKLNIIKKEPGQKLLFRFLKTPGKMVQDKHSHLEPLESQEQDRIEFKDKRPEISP
The following applies: protein: recombinant; tags: N-terminal GST; dsDNA, one strand shown. An outline of the steps: as §1

The target in a further assay is T11, ELF5 (Homo sapiens, UniProt Q9UKW6-2 1-255).
T11 sequence: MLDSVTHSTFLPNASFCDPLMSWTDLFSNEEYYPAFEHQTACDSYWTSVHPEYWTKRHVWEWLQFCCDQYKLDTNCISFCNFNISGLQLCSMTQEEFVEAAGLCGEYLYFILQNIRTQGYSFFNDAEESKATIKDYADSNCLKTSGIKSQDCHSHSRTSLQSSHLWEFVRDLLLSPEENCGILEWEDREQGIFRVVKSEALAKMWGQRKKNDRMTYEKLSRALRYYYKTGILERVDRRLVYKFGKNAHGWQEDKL
The settings on record: protein: recombinant; tags: N-terminal GST; dsDNA, one strand shown. The gist of the method: as §1

A further assay deals with T12, ETV3 (Homo sapiens, UniProt P41162-2 1-143).
T12 sequence: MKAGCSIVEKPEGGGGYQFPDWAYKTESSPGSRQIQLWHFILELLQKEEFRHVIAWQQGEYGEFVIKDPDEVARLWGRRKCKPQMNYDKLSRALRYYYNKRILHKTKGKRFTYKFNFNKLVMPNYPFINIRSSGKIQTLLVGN
The settings on record: protein: recombinant; tags: N-terminal GST; dsDNA, one strand shown. The gist of the method:
as §1

For another assay, the target named is ETV6 (Homo sapiens, UniProt P41212 1-452). The settings on record: protein: recombinant; tags: N-terminal GST; dsDNA, one strand shown. An outline of the steps:
as §1

Sequence of ETV1 (P50549 whole entry): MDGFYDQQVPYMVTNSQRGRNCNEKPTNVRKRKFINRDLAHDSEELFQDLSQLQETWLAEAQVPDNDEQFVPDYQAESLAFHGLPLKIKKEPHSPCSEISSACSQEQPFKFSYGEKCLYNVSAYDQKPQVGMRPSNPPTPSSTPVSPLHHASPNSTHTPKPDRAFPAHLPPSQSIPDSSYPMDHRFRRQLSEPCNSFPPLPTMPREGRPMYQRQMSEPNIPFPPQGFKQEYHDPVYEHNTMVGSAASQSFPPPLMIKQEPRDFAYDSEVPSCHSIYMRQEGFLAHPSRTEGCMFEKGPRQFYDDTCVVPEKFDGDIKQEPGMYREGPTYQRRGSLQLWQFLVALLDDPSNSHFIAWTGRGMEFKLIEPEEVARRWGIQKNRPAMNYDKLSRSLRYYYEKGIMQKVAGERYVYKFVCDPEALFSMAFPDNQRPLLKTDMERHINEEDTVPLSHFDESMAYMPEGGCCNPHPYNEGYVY
Sequence of ELF4 (Q99607 whole entry): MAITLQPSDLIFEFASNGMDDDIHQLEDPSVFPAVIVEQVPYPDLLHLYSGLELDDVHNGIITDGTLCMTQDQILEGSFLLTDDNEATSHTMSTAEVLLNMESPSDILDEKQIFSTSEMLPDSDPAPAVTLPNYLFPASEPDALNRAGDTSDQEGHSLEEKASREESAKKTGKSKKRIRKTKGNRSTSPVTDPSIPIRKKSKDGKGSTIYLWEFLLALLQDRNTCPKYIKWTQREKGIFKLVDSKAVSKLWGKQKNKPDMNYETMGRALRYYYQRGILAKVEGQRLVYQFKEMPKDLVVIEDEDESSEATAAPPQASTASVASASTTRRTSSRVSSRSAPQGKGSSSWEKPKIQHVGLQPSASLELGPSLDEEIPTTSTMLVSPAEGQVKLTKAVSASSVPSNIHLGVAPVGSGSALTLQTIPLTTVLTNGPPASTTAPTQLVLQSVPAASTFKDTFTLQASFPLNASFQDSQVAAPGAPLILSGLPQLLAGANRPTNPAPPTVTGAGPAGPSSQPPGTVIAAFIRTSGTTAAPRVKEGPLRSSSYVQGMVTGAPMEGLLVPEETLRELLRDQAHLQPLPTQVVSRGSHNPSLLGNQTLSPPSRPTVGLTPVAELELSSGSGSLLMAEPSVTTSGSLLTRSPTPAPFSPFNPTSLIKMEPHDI
Sequence of ETV6 (P41212 whole entry): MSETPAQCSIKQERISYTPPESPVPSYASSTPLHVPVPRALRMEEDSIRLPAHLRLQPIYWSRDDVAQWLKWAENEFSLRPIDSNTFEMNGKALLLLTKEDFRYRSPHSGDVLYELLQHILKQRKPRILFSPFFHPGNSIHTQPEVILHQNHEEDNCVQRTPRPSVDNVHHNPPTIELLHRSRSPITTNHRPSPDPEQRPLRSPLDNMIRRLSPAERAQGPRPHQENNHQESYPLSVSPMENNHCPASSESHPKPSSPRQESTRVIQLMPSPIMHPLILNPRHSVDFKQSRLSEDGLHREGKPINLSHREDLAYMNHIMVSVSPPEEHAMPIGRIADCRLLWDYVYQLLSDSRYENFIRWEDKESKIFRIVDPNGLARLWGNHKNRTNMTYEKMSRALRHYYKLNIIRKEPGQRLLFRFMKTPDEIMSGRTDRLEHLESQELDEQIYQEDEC
Sequence of ETV5 (P41161 whole entry): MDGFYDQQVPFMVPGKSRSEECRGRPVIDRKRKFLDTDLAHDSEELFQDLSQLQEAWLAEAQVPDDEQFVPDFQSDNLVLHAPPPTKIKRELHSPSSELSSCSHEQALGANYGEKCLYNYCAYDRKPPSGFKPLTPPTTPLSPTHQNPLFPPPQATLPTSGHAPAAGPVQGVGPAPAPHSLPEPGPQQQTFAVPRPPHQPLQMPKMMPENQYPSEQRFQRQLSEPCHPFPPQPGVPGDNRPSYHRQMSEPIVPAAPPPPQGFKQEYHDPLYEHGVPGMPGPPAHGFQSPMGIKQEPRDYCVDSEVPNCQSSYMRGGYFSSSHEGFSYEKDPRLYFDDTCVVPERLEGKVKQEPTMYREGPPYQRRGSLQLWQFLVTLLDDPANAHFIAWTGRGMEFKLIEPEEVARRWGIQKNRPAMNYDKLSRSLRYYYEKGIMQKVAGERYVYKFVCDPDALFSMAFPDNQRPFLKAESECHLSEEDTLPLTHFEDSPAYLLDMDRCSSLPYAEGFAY
Sequence of CRX (O43186 whole entry): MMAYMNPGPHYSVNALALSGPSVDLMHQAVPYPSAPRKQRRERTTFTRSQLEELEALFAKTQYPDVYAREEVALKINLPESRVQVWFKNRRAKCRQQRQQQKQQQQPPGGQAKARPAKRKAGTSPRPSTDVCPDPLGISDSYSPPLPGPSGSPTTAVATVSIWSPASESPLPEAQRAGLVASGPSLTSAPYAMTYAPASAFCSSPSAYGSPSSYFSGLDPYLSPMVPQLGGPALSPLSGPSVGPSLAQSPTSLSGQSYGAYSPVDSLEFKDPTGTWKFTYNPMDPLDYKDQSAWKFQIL

With ATGCTC, the binding signal is 1.39 fold enrichment (6-mer frequency, TF over GST control) with FEV; 1.41 fold enrichment (6-mer frequency, TF over GST control) in the assay with ETV5; 1.43 fold enrichment (6-mer frequency, TF over GST control) with HSF1; 1.47 fold enrichment (6-mer frequency, TF over GST control) with SPIC; 1.46 fold enrichment (6-mer frequency, TF over GST control) with ELF4; 1.32 fold enrichment (6-mer frequency, TF over GST control) with ELK4. In addition, the binding signal in the assay with ETV2 is 1.37 fold enrichment (6-mer frequency, TF over GST control); with ELF3, 1.47 fold enrichment (6-mer frequency, TF over GST control); with CRX, 1.38 fold enrichment (6-mer frequency, TF over GST control); with ETV1, 1.42 fold enrichment (6-mer frequency, TF over GST control); with ERF it was 1.33 fold enrichment (6-mer frequency, TF over GST control); with ETV3L, 1.51 fold enrichment (6-mer frequency, TF over GST control). Moreover, the binding signal with ETS2 was 1.42 fold enrichment (6-mer frequency, TF over GST control); with SPDEF, 1.43 fold enrichment (6-mer frequency, TF over GST control); in the assay with ETV7, 1.37 fold enrichment (6-mer frequency, TF over GST control); with ELF5, 1.38 fold enrichment (6-mer frequency, TF over GST control); with ETV3, 1.35 fold enrichment (6-mer frequency, TF over GST control); with ETV6, 1.44 fold enrichment (6-mer frequency, TF over GST control).

For the origin of these results see article PMC7862700, “An all-to-all approach to the identification of sequence-specific readers for epigenetic DNA modifications on cytosine”.
